Values joined by “and” are separate entries in the source; they are usually repeats but may differ in a detail not shown here. Equal entries are not always repeated. Records with an inconclusive call do not appear. Active and inactive are the calls of the source. Rule for the calls: active = hit-call score of the fitted dose curve at least 0.9, where 1 is the maximum; inconclusive = response in the unintended direction; inactive = score below 0.9.
experiment: ACEA_ER_AUC_viability: ACEA Biosciences xCELLigence Real-Time Cell Analysis on Estrogen Receptor Agonism for Viability (AID 2283782);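 note: continuous compound exposure with impedance area under curve over 80 h; hit means loss of impedance signal meaning reduced cell growth or viability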
Procedure, shortened: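 T47D cells preconditioned in phenol red-free RPMI with charcoal-stripped FBS, then dosed with 8-point 1:4 series from 100 uM (up to 0.5% DMSO). Impedance monitored up to ~80 h; area-under-curve loss versus DMSO taken as viability.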

For `C=CC(=O)NC(C)(C)CC(C)=O`, which outcome is on record?
Its outcome is “inactive”.

Which AC50 does the source give for `c1ccc2sc(SNC3CCCCC3)nc2c1` here?
Its AC50 is 85.5 µM (active).

With `O=C(O)COc1cc(Cl)c(Cl)cc1Cl` as the compound, how does the outcome read?
Its outcome is “inactive”.

Which outcome does the source give for `CC(C=O)Cc1ccc2c(c1)OCO2` (centres undefined) here?
Its outcome is “inactive”.

For `CCN(CC)C(=O)C(Cl)=C(C)OP(=O)(OC)OC`, which AC50 is on record?
The AC50 was 25.8 µM (active).

For `Cc1cc(Cl)ccc1N`, which AC50 is on record?
The AC50 was 80.8 µM (active) and 14.3 µM (active).

For `C=CCN=C=S`, which outcome is on record?
The outcome was “inactive”.

For `CCC(C)(C#N)N=NC(C)(C#N)CC` (centres undefined), which outcome is on record?
The outcome was “inactive”.

With `Cc1c([N+](=O)[O-])c(C)c([N+](=O)[O-])c(C(C)(C)C)c1[N+](=O)[O-]` as the compound, how does the outcome read?
Its outcome is “inactive”.

Which AC50 does the source give for `NC(=O)CCl` here?
The AC50 was 39.6 µM (active).

Which AC50 does the source give for `O=C=Nc1ccc(Cl)cc1` here?
The AC50 was 29.9 µM (active).

For `Brc1c(Br)c(Br)c(Oc2c(Br)c(Br)c(Br)c(Br)c2Br)c(Br)c1Br`, which outcome is on record?
The outcome was “inactive”.

With `O=C(CCl)NCO` as the compound, how does the outcome read?
The outcome was “inactive”.

Which AC50 does the source give for `ClCc1ccccc1CCl` here?
The AC50 was 29.6 µM (active).

For `ClCCN1CCOCC1`, which AC50 is on record?
The AC50 was 31.6 µM (active).

Which outcome does the source give for `O=[N+]([O-])c1cccc2ccccc12` here?
Its outcome is “inactive”.

With `O=[N+]([O-])c1cc([As](=O)(O)O)ccc1O` as the compound, how does the outcome read?
Its outcome is “inactive”.

With `c1ccc2c(c1)Oc1ccccc1O2` as the compound, how does the outcome read?
The outcome was “inactive”.

With `CN(C1CCCCC1)C1CCCCC1` as the compound, how does the AC50 read?
The AC50 was 68.6 µM (active).

With `CCCCC(CC)COC(=O)Cl` (centres undefined) as the compound, how does the outcome read?
Its outcome is “inactive”.

For `CC[N+](CC)(CC)CC`, which outcome is on record?
Its outcome is “inactive”.

Which AC50 does the source give for `N#Cc1ccc(Cl)cc1` here?
The AC50 was 50 µM (active).

For `Cc1ccc(CCl)cc1`, which AC50 is on record?
The AC50 was 40.7 µM (active).

Which outcome does the source give for `Nc1cccnc1` here?
Its outcome is “inactive”.

Which outcome does the source give for `C1CN2CCN1CC2` here?
Its outcome is “inactive”.

For `CC(C)(COCC1CO1)COCC1CO1` (centres undefined), which AC50 is on record?
The AC50 was 29.9 µM (active).

With `N#Cc1ccccc1Cl` as the compound, how does the outcome read?
The outcome was “inactive”.

For `C[N+](C)(C)Cc1ccccc1`, which outcome is on record?
The outcome was “inactive”.

With `O=C(Cl)OCCOCCOC(=O)Cl` as the compound, how does the outcome read?
The outcome was “inactive”.

Which outcome does the source give for `C=C(C)C(=O)OCC(CC)CCCC` (centres undefined) here?
Its outcome is “inactive”.

Which outcome does the source give for `CCCCC(CC)C(=O)Cl` (centres undefined) here?
The outcome was “inactive”.

For `O=c1oc2ccccc2c(O)c1C(CC(O)c1ccc(-c2ccc(Br)cc2)cc1)c1ccccc1` (centres undefined), which AC50 is on record?
Its AC50 is 22.7 µM (active).

Which AC50 does the source give for `O=S(=O)(C(Cl)(Cl)Cl)C(Cl)(Cl)Cl` here?
The AC50 was 5.21 µM (active).

Which AC50 does the source give for `Cc1cccc(OP(=O)(Oc2cccc(C)c2)Oc2cccc(C)c2)c1` here?
Its AC50 is 17.3 µM (active).

Which outcome does the source give for `CCN(N=O)C(N)=O` here?
Its outcome is “inactive”.

Which outcome does the source give for `CCOC(=O)C(SP(=S)(OC)OC)c1ccccc1` (centres undefined) here?
Its outcome is “inactive”.

Which AC50 does the source give for `OC[P+](CO)(CO)CO` here?
Its AC50 is 50 µM (active).

With `O=C/C(Cl)=C(/Cl)C(=O)O` as the compound, how does the AC50 read?
The AC50 was 73.9 µM (active).

Which AC50 does the source give for `O=S(=O)(c1ccc(Cl)cc1)c1cc(Cl)c(Cl)cc1Cl` here?
The AC50 was 69.2 µM (active).

From PubChem BioAssay (EPA / NIEHS)
